Unmarked numbers belong to inactive results. Records with an inconclusive call do not appear. Calls of active or inactive are those of the source. The call rests on the fitted dose curve; in most records, active means well fitted curve in the direction sought with a large enough effect; inconclusive means small, poorly fitted or top-dose-only effect, or another doubt; inactive means no such curve, though single readings can be large; an effect the other way counts as inactive or inconclusive.

The record followed here is PubChem BioAssay (NCATS).

Assay [1] addresses Glutathione peroxidase 1 (Homo sapiens) (UniProt P07203). In words: Primary qHTS Assay for Inhibitors of Recombinant Selenoprotein Glutathione Peroxidase 1 (GPX1) (AID 1845191). Further: nearly all actives have a fitted effect of over 65% in size. In outline: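 GR-coupled assay: compounds preincubated 30 min at room temperature with GPX1, then reaction started with CHP; final 10 nM GPX1, 1 mM GSH, 0.5 mM CHP, 0.5 mM NADPH, 100 nM GR, 0.01% BSA, pH 7.5 Tris buffer. NADPH fluorescence (340/450 nm) read at 0 and 15 min.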

For assay [2], the target named is Phospholipid hydroperoxide glutathione peroxidase GPX4 (Homo sapiens) (UniProt P36969). In words: Primary qHTS Assay for Inhibitors of Recombinant Selenoprotein Glutathione Peroxidase 4 (GPX4) (AID 1845192). Further: series mostly up to about 50 µM; nearly all actives have a fitted effect of over 65% in size. In outline: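 GR-coupled assay: recombinant GPX4 preincubated 30 min with compound at room temperature; final 200 nM GPX4, 1 mM GSH, 0.5 mM cumene hydroperoxide, 0.5 mM NADPH, 100 nM GR, 0.01% BSA, pH 7.5 Tris. NADPH fluorescence (340/450 nm) read at 0 and 15 min.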
(In general: In qHTS, concentration-response curves come from the screen itself.)

The target in assay [3] is Luciferin 4-monooxygenase (Photinus pyralis) (UniProt P08659). Briefly: Primary firefly luciferase (FLuc) qHTS assay for identification of artifact compounds. (AID 1845220). Further: nearly all actives have a fitted effect of over 60% in size. Further: potency means the concentration at half of the fitted maximal effect. In outline: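 Titrated compounds were incubated 15 min at RT, protected from light, with luciferin and ATP at 10 uM; reaction started with 10 nM FLuc, luminescence imaged at 5 min, and concentration-response fitted by Hill equation.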

The nature of assay [4]: Primary fluorescence-based thiol-reactive (MSTI) qHTS assay for identification of artifact compounds. (AID 1845221).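 Further: series mostly up to about 54 µM; thiol-reactive compounds lower the probe fluorescence signal; nearly all actives have a fitted effect of over 65% in size.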 In outline: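 qHTS titration of compound; 4 uM MSTI, PBS pH 7.4, 2% DMSO; 1 h RT, dark; fluorescence 525/598 nm; normalized to Acetyl-MSTI and MSTI; 4-parameter Hill fit.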
Assay [5] has as its system Nanoluciferase (engineered Oplophorus gracilirostris luciferase). Briefly: Primary Nanoluciferase (NLuc) qHTS assay for identification of artifact compounds. (AID 1845222).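 Further: NLuc secreted into diluted conditioned medium of S16 cells; series mostly up to about 54 µM.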 In outline: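 qHTS format, against NLuc in S16 cell-conditioned medium. Nano-Glo substrate 1:100 was added after 15 min at room temperature. Luminescence was taken after a further 5 min.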
The nature of assay [6]: Primary redox qHTS assay for identification of artifact compounds. (AID 1845223). In outline: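 Amplex Red (25 uM) and HRP (250 mU/mL) in HBSS, with compounds for 15 min, then 250 uM DTT for 30 min, room temperature, dark. Fluorescence 525/598 nm read; normalized to DMSO and 10 uM DA3003; Hill fit.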

Sequence of Phospholipid hydroperoxide glutathione peroxidase GPX4 (Homo sapiens) (P36969 whole entry, looked up): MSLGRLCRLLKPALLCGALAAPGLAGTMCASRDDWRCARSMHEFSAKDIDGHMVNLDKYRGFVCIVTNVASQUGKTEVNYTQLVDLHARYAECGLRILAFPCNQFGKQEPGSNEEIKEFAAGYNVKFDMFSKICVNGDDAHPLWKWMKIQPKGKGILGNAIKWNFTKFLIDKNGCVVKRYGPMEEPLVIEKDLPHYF
Sequence of Glutathione peroxidase 1 (Homo sapiens) (P07203 whole entry, looked up): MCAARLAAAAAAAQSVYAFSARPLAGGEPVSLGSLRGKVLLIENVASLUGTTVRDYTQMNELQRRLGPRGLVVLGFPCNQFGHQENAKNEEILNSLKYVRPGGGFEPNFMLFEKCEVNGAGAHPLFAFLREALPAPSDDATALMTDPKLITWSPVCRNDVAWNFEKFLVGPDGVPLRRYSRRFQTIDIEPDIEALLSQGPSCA

With `Cc1ccc(S(=O)(=O)NCc2ccc(C(=O)NCCN(Cc3ccccc3)C(C)C)cc2)cc1`, the Potency entry in assay [1], in assay [2], in assay [3], in assay [4], in assay [5] and in assay [6] was “inactive” throughout.
With `CCCc1cc2c(N3CCN(C4=NCC(C)(C)S4)CC3)ncnc2s1`, the Potency result in assay [1], in assay [2], in assay [3], in assay [4], in assay [5] and in assay [6] was “inactive” each time.
For `C[C@H](Oc1cc(-c2cnn(C3CCNCC3)c2)cnc1N)c1c(Cl)ccc(F)c1Cl`, the Potency entry in assay [1], in assay [2], in assay [3], in assay [4], in assay [5] and in assay [6] was “inactive” in each case.
On to `O=C(NCCN1CCC(n2c(=O)[nH]c3ccccc32)CC1)c1ccc2ccccc2c1`, for which the Potency result in assay [1], in assay [2], in assay [3], in assay [4], in assay [5] and in assay [6] was “inactive” in each case.
Consider `CC(C)Oc1ccc(-c2cnc3c(-c4ccnc5ccccc45)cnn3c2)cc1`, for which the Potency result in assay [1], in assay [2], in assay [3], in assay [4], in assay [5] and in assay [6] was “inactive” throughout.
As for `O=S(=O)(Cc1ccccc1)Nc1ccc(-c2ccc3c(cnn3-c3ccc(F)cc3)c2)c(C(F)(F)F)c1`, the Potency result in assay [1], in assay [2], in assay [3], in assay [4], in assay [5] and in assay [6] was “inactive” throughout.
Consider `C=C1CC(=O)C2OC2(C)CC2OC(=O)C(=C)C2C(O)C1OC(=O)/C(C)=C\C` (centres undefined), for which the Potency result in assay [1], in assay [2], in assay [3], in assay [4], in assay [5] and in assay [6] was “inactive” in each case.
With `Cn1ncc(Cl)c1-c1cc(C(=O)N[C@H](CN)Cc2ccc(F)c(F)c2)sc1Cl`, the Potency entry in assay [1], in assay [2], in assay [3], in assay [4], in assay [5] and in assay [6] was “inactive” each time.
As to `C=C1C(=O)O[C@@H]2/C=C(\C)CC/C=C(\C)CC[C@@H]12`, the Potency result in assay [1], in assay [2], in assay [3], in assay [4], in assay [5] and in assay [6] was “inactive” throughout.
`COc1cc(C(=O)NC(=S)Nc2cccc(NC(=O)c3ccccc3)c2)cc(OC)c1OC`: the Potency entry in assay [1], in assay [2], in assay [3], in assay [4], in assay [5] and in assay [6] was “inactive” in each case.
On to `CC(=O)OC1CC(C)C2(CCC3(CC(=O)OC3O)O2)C2(C)CCCC(C)(C)C12` (centres undefined), for which the Potency result in assay [1], in assay [2], in assay [3], in assay [4], in assay [5] and in assay [6] was “inactive” throughout.
For the molecule `CCS(=O)c1nc(-c2cccc(OCc3ccccc3)c2)cc(C(F)(F)F)n1` (centres undefined), the Potency entry in assay [1], in assay [2], in assay [3], in assay [4], in assay [5] and in assay [6] was “inactive” each time.
In the case of `CC(C)(C)c1ccc2c(c1)CC[C@H]2NC(=O)Nc1cccc2[nH]ncc12`, the Potency result in assay [1], in assay [2], in assay [3], in assay [4], in assay [5] and in assay [6] was “inactive” throughout.
As for `CC(C)[C@@H](c1ccc(C(F)(F)F)cc1CN(Cc1cc(C(F)(F)F)cc(C(F)(F)F)c1)c1nnn(C)n1)N1CCC(C(=O)O)CC1`, the Potency result in assay [1], in assay [2], in assay [3], in assay [4], in assay [5] and in assay [6] was “inactive” in each case.
As to `Cc1ccc(C2(C(=O)N3CCC(n4nc(-c5ccccc5)oc4=O)CC3)CC2)cc1`, the Potency result in assay [1], in assay [2], in assay [3], in assay [4], in assay [5] and in assay [6] was “inactive” each time.
Turning to `CC(C)c1ccc(NC(=O)c2cccs2)c(-c2nc3ccccc3[nH]c2=O)c1`, the Potency entry in assay [1], in assay [2], in assay [3], in assay [4], in assay [5] and in assay [6] was “inactive” each time.
On to `C=C1C(=O)O[C@@H]2C(OC(=O)/C(C)=C\C)/C(C)=C\C(=O)/C=C(\C)C[C@H](O)[C@@H]12` (some centres undefined), for which the Potency entry in assay [1], in assay [2], in assay [3], in assay [4], in assay [5] and in assay [6] was “inactive” in each case.
Regarding `CCCCOc1ccc(S(=O)(=O)n2c(C)nc3ccccc32)cc1`, the Potency result in assay [1], in assay [2], in assay [3], in assay [4], in assay [5] and in assay [6] was “inactive” in each case.
With `COc1ccc(CCCN2CCC(COC(c3ccccc3)c3ccccc3)CC2)cc1`, the Potency result in assay [1], in assay [2], in assay [3], in assay [4], in assay [5] and in assay [6] was “inactive” in each case.
`COC(=O)/C=C/C=C/C(=O)OC1C=C2COC(=O)C2(O)C2(C)CCCC(C)(C)C12` (centres undefined): the Potency entry in assay [1], in assay [2], in assay [3], in assay [4] and in assay [6] was “inactive” in each case.
On to `c1ccc(-c2ccc(CNc3nc(-c4ccccn4)nnc3-c3ccccc3)cc2)cc1`, for which the Potency result in assay [1], in assay [2], in assay [3], in assay [4] and in assay [6] was “inactive” in each case.
In the case of `CC(C)(O)C1Cc2c(ccc(C(=O)CCc3ccccc3)c2O)O1` (centres undefined), the Potency result in assay [1], in assay [2], in assay [4] and in assay [6] was “inactive” in each case. The Potency in assay [3] was 294 nM (active).
On to `C=C1CCC[C@]2(C)CC/C(=C(/CO)C(=O)OC)C[C@@H]12`, for which the Potency entry in assay [1], in assay [2], in assay [3], in assay [4] and in assay [6] was “inactive” each time.
